The text below walks through data of the supplement of paper PMC13380429.

For the experiment, the system named is Vero E6 infected with SARS-CoV-2. Put plainly: inhibition of SARS-CoV-2 cytopathic effect; higher = more antiviral protection, active = above 15. To be noted: 10000 nM; 48 h. In general terms: Protection from cytopathic effect is a common read-out in antiviral testing.
As to `N#CC(=C(/N)Sc1ccccc1N)/C(C#N)=C(/N)Sc1ccccc1N`, the “inhibition of SARS-CoV-2 cytopathic effect” value (“inhibition” below) is -8.7% (inactive).
Turning to `CC(C)[C@@H]1C(=O)N(S(C)(=O)=O)[C@@H]2CCN(C(=O)/C=C/CN3CCCCC3)[C@H]21`, the “inhibition” value was 0.66% (inactive).
`O=P(O)(O)C(Cl)(Cl)P(=O)(O)O` [clodronic-acid]: the “inhibition” value was -1.06% (inactive).
As for `CCCCCCCC/C=C\CCCCCCCC(=O)NCCO` [oleoylethanolamide], the “inhibition” value is -4.33% (inactive).
`COc1cc2ncc(-c3ccccc3)nc2cc1OC` [tyrphostin-AG-1296]: the “inhibition” value is -1.96% (inactive).
Turning to `CNC[C@H](O)c1ccc(O)c(O)c1` [epinephrine], the “inhibition” value was -0.94% (inactive).
Take `CC(=O)Nc1cccc(-n2c(=O)n(C3CC3)c(=O)c3c(Nc4ccc(I)cc4F)n(C)c(=O)c(C)c32)c1` [trametinib]: the “inhibition” value was -17.4% (inactive).
The figure for `Cc1ccc2cc(-c3c(C)ccc(C(=O)c4c(-c5ccccc5)n(C)n(-c5ccccc5)c4=O)c3N)ccc2n1` is 43.4% (active).
In the case of `Cc1csc2c(N[C@@H](C)CN3CCN(S(=O)(=O)c4ccc(Cl)c(Cl)c4)CC3)ncnc12` [LPA2-antagonist-1], the “inhibition” value was 5.53% (inactive).
The figure for `Cc1[nH]nc(C(F)(F)F)c1Cc1sc2c(c1C(=O)N1C[C@](C)(O)CO1)c(=O)n(C)c(=O)n2C(C)C` is 2.23% (inactive); for `COc1ccc(NS(=O)(=O)c2ccc(N)cc2)nn1` [sulfamethoxypyridazine] it is 2.16% (inactive); for `COc1ccc(C[C@H]2NC[C@H](O)[C@H]2OC(C)=O)cc1` [anisomycin] it is -30.6% (inactive).
As for `C=CCc1cccc(/C=N/NC(=O)CN2CCN(Cc3ccccc3)CC2)c1O`, the “inhibition” value is -2.23% (inactive).
To `Cc1c(C(N)=O)cc([N+](=O)[O-])cc1[N+](=O)[O-]` [dinitolmide] belongs -3.59% (inactive).
Consider `CNC1CCCN(c2c(F)cc3c(=O)c(C(=O)O)cn(C4CC4)c3c2OC)C1` (stereo not given) [balofloxacin], for which the “inhibition” value is 2.43% (inactive).
The figure for `CC1=NN(c2ccc(C)c(C)c2)C(=O)/C1=N\Nc1cccc(-c2cccc(C(=O)O)c2)c1O` [eltrombopag] is 0.99% (inactive); for `O=C(NCCCN1CCOCC1)c1ccc(Cl)cc1` [eprobemide] it is 0.69% (inactive); for `O=c1c(O)c(-c2ccc(O)cc2)oc2cc(O)cc(O)c12` [kaempferol] it is 11.2% (inactive).
To `CCCCCCCCCCCCCCCCCCN(CCCCCCCCCCCCCCCCCC)CCCN(CCO)CCO` [avridine] belongs -10.1% (inactive).
To `O=C1NC(=O)c2c1c1c3ccccc3[nH]c1c1[nH]c3ccccc3c21` [arcyriaflavin-a] belongs -10.1% (inactive); to `CC(=O)OC[C@H]1O[C@@H](n2ccc(=O)[nH]c2=O)[C@H](OC(C)=O)[C@@H]1OC(C)=O` [uridine-triacetate], -0.59% (inactive).
Take `O=C(NC1CCOCC1)c1ccc(-c2cc(-c3c[nH]nc3-c3ccccn3)ccn2)cc1`: the “inhibition” value was 3.89% (inactive).
To `O=C(NCC1CCCCN1)c1cc(OCC(F)(F)F)ccc1OCC(F)(F)F` (stereo not given) [flecainide] belongs -3.89% (inactive); to `O=C1Nc2ccccc2/C1=C1/Nc2ccccc2C1=O` [indirubin], 0.51% (inactive).
Take `c1cnc2c([O][Ga]([O]c3cccc4cccnc34)[O]c3cccc4cccnc34)cccc2c1` [gallium-triquinolin-8-olate]: the “inhibition” value is 3.63% (inactive).
Take `CN1CCCC(n2nc(Cc3ccc(Cl)cc3)c3ccccc3c2=O)CC1` (stereo not given) [azelastine]: the “inhibition” value was -3.03% (inactive).
Take `C[C@H]1C[C@@H]2[C@H]([C@@H](O)C[C@@]3(C)[C@H]2CC[C@]3(O)C(=O)COC(=O)CCC(=O)O)[C@@]2(C)C=CC(=O)C=C12` [methylprednisolone-sodium-succinate]: the “inhibition” value is -2.89% (inactive).
With `CN1C[C@@H](NS(=O)(=O)N(C)C)C[C@@H]2c3cccc4c3c(cn4C)C[C@H]21` [mesulergine], the “inhibition” value was 1.25% (inactive).
On to `CCS(=O)(=O)N(Cc1cccnc1)c1cccc(-c2ccc(C#N)cc2)c1`, for which the “inhibition” value is 8.38% (inactive).
To `COC(=O)[C@@H]1C[C@H](OC(C)=O)C(=O)[C@H]2[C@@]1(C)CC[C@H]1C(=O)O[C@H](c3ccoc3)C[C@]21C` [salvinorin-A] belongs 0.69% (inactive); to `O=C(O)c1ccccc1Nc1cccc(OCc2ccc3ccccc3n2)c1`, -0.51% (inactive); to `C/C=C/c1cc(OC)c(OC)cc1OC` [alpha-asarone], -0.33% (inactive).
To `Cc1ccc(S(=O)(=O)Nc2ccc3c(c2)c(C(=O)C(F)(F)F)cn3CC(=O)N[C@@H](CC(C)C)C(=O)O)cc1` belongs 3.55% (inactive); to `Cc1ccc(-n2nc(C(C)(C)C)cc2NC(=O)NCc2cc(F)ccc2Oc2ccc3c(cnn3CCO)c2)cc1` [pexmetinib], 3.62% (inactive).
Turning to `Cc1cn([C@H]2C[C@H](N=[N+]=[N-])[C@@H](CO)O2)c(=O)[nH]c1=O` [zidovudine], the “inhibition” value is -0.41% (inactive).
To `O=C1NC(c2ccccc2)(c2ccccc2)C(=O)N1COP(=O)(O)O` [fosphenytoin] belongs -0.44% (inactive); to `OC[C@@H](O)[C@@H](O)[C@@H](O)CO` [ribitol], 1.14% (inactive); to `CN1C(=O)CCS(=O)(=O)C1c1ccc(Cl)cc1` (stereo not given) [chlormezanone], 1.19% (inactive).
As for `O=C(C1CCCCC1)N1CC(=O)N2CCc3ccccc3C2C1` (stereo not given) [praziquantel], the “inhibition” value was 0.6% (inactive).
To `O=C(NC1CCNCC1)[C@@H]1CC[C@@H]2CN1C(=O)N2OS(=O)(=O)O` [relebactam] belongs -1.06% (inactive).
